According to PubChem BioAssay (NCI):
Compounds without any hit were thinned out: in the full panel of roughly 83,000, 20% have a hit.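 The test compound was applied at a single concentration to cells in 96-well plates for 48 hours, and percent growth was recorded.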 Active and inactive are the calls of the source. The calls were made as follows: active = growth percent below 10; inactive = the rest.

Columns and labels:
Experiment in all cases: NCI-60 one-dose screen, 48 h (100 = growth as untreated, 0 = no growth, -100 = all killed)
Settings in all cases: 10 µM
[1] = test system: T-47D breast
[2] = test system: BT-549 breast
[3] = test system: MDA-MB-435 melanoma
[4] = test system: SW-620 colon
[5] = test system: MCF7 breast
[6] = test system: HCT-116 colon
[7] = test system: HCC-2998 colon
[8] = test system: KM12 colon

Measured: growth

COC1OC2COC(c3ccccc3)OC2C(=O)C1NC(=O)c1ccccc1 (configuration not stated)
inactive: [1] 98.6% | [2] 107% | [3] 96.4% | [4] 88.2% | [5] 99.6% | [6] 99% | [7] 92.9% | [8] 96.7%

COc1ccc(Cn2cc3c(c2-c2cc(OC)c(OC)c(OC)c2)CCc2cnoc2-3)cc1[N+](=O)[O-]
active: [3] -53.9%
inactive: [1] 40% | [2] 51.9% | [4] 26.6% | [5] 26.6% | [6] 19.4% | [7] 18% | [8] 24.7%

COc1cc([C@@H]2c3cc4c(cc3[C@H](SC(=N)N)[C@H]3COC(=O)[C@H]23)OCO4)cc(OC)c1OC
active: [3] -31.1% | [6] 0.571% | [7] -1.43% | [8] -0.331%
inactive: [1] 58.6% | [2] 21.7% | [4] 22.5% | [5] 14.4%

CC(C)=C1CCC(C)C/C1=N\N=C(N)N (configuration not stated)
inactive: [1] 97.4% | [2] 107% | [3] 101% | [4] 103% | [5] 92.4% | [6] 102% | [7] 109% | [8] 107%

Cc1ccc(S(=O)(=O)N2CCc3ccccc3CC2)cc1
inactive: [1] 63.1% | [2] 64.7% | [3] 101% | [4] 97.6% | [5] 60.7% | [6] 68.5% | [7] 91% | [8] 94.3%

Cc1cc(C)c(/C=C2\C(=O)Nc3ccc(NC(=O)CCCCCCC(=O)NO)cc32)[nH]1
active: [3] 2.24% | [4] 5.42% | [6] -77.2%
inactive: [1] 15.3% | [2] 47.5% | [5] 12.2% | [7] 40.2% | [8] 60.2%

O=[N+]([O-])c1ccc(Br)o1
inactive: [1] 91.3% | [2] 97% | [3] 109% | [4] 109% | [5] 95.7% | [6] 101% | [7] 95% | [8] 99.1%

CCCCCCCCCCCCCCCCn1cc[n+](C)c1
active: [1] -0.127% | [2] -65.2% | [3] -55.8% | [4] -66.7% | [5] -79.9% | [6] -87.2% | [7] -94.4% | [8] -83.9%

CN(C1c2ccccc2Oc2ccccc21)S(=O)(=O)c1cc(Cl)ccc1Cl
active: [3] 4.17%
inactive: [1] 39.3% | [2] 71.9% | [4] 30.3% | [6] 31.3% | [7] 84.3% | [8] 42.8%

Cc1ccc(Cl)cc1Nc1nc(C(F)(F)F)ccc1C(=O)N/N=C/c1c(Cl)cccc1Cl
active: [1] -10.9% | [4] 3.99% | [5] 2.24% | [8] -15.9%
inactive: [2] 31% | [3] 13.1% | [6] 12.7%

COc1c(-c2c3sc(=O)[nH]c3nc3c2c(=O)[nH]n3C(C)C)cc2c(c1OC)OCO2
inactive: [1] 98.6% | [2] 84.6% | [3] 90.9% | [4] 108% | [5] 106% | [6] 101% | [7] 107% | [8] 101%

CCOc1nc(-c2ccccc2)cc2c(O)c(C(=O)NC(C)C)[nH]c(=O)c12
inactive: [1] 97.3% | [2] 147% | [3] 105% | [4] 96.1% | [5] 98.9% | [6] 101% | [8] 106%

COc1ccc2nc(/C=C/c3ccc(N(C)C)cc3)sc2c1
inactive: [1] 300% | [2] 104% | [3] 90.3% | [4] 93.6% | [5] 96.6% | [6] 105% | [8] 104%

CC1(C)CC(=O)c2c(nc3ccc(Cl)cc3c2-c2ccccc2)C1
inactive: [1] 85.7% | [2] 85.8% | [3] 84.5% | [4] 159% | [5] 86.3% | [6] 91% | [8] 94%

CC(=O)OC1Oc2ccccc2-c2oc(=O)c(-c3ccc(F)cc3)cc21 (configuration not stated)
inactive: [1] 77.2% | [2] 80.6% | [3] 51.5% | [4] 12.8% | [5] 63.2% | [6] 86.5% | [8] 89.9%

CCNC(=S)NN
inactive: [1] 47.2% | [2] 117% | [3] 93.7% | [4] 83.2% | [6] 10.4% | [7] 94.7% | [8] 109%

CC(C)C[C@H](NC(=O)CCn1ccc2ccccc2c1=O)B(O)O
inactive: [1] 27.6% | [2] 43.4% | [4] 34.1% | [6] 16.9% | [7] 59.9% | [8] 68.8%
active: [3] -39.6%

O=c1oc2c3ccc4cnccc4c3[nH]c2c2ccccc12
active: [1] -8.53% | [3] -69.8% | [4] 3.35% | [5] -12.3% | [6] -14.5%
inactive: [2] 32.7% | [8] 28.2%

O=C(N/N=C/c1ccccc1O)c1ccccc1
active: [5] 3.31%
inactive: [1] 25.5% | [2] 60.4% | [3] 56.7% | [4] 42.2% | [6] 14.9% | [8] 35.4%

COc1cc(NS(C)(=O)=O)ccc1Nc1c2ccc(Cl)cc2nc2c(OC)cccc12
inactive: [1] 27.7% | [2] 18.3% | [3] 51%
active: [4] -32% | [6] -63.7% | [7] -26.6% | [8] -49.4%

CN(C)c1ccc2cc(-c3cc4c(oc3=O)-c3ccccc3OC4O)c(=O)oc2c1 (configuration not stated)
active: [1] -12.3% | [2] -17.4% | [3] -23.8% | [8] -37.7%
inactive: [4] 17.1% | [5] 18.7% | [6] 12.8%

Cc1ccc(C)c(S(=O)(=O)NC2c3ccccc3Oc3ccccc32)c1
inactive: [1] 72.1% | [2] 102% | [3] 107% | [4] 88.8% | [5] 90.8% | [6] 91.8% | [7] 104% | [8] 102%

O=C(OCc1ncc(-c2ccc(C(F)(F)F)cc2)c(NC2CCCCCC2)n1)c1c(F)c(F)c(F)c(F)c1F
inactive: [1] 28.3% | [2] 67.8% | [3] 57.3% | [4] 64.5% | [5] 51% | [6] 52.6% | [7] 84.2% | [8] 45.6%

CC[C@@]1(C(N)=O)CC2C=CC1C2 (some centres not stated)
inactive: [1] 103% | [2] 104% | [3] 106% | [4] 113% | [6] 104% | [7] 108% | [8] 119%

COc1ccc2c(c1)/C(=C/c1cc(OC)c(OC)c(OC)c1)C(=O)N2C
active: [1] -11.1% | [3] -50.3% | [4] 1.64% | [5] 4.54% | [8] -20.8%
inactive: [2] 57.1% | [6] 19.3%

COc1cc(N=C2C(=O)N(Cc3ccccc3)c3ccccc32)cc(OC)c1OC
inactive: [1] 83.9% | [2] 106% | [3] 98.5% | [4] 103% | [5] 93.8% | [6] 99.8% | [8] 96.1%

FC(F)(F)c1ccc(-c2cnc(Cl)nc2NCc2cc(C(F)(F)F)cc(C(F)(F)F)c2)cc1
active: [5] 4.38% | [6] 4.49%
inactive: [1] 10.5% | [2] 26.2% | [3] 14.3% | [4] 17.5% | [8] 13.1%

C(=C\c1nc2ccccc2s1)/c1ccc(N2CCOCC2)s1
active: [1] 1.72%
inactive: [2] 89.5% | [3] 64.9% | [4] 101% | [5] 80.2% | [6] 55.4% | [8] 48.6%
